# Screen size: about 5,500 compounds; about 2,000 (36%) were called active. Inconclusive results (about 18%) are left out. The list shows a part of the results. Values without a mark were called inactive. No stated cut-off is given here; in the data, active means normalized growth mostly below about 0.91 (no sharp cut-off); inconclusive means no clear call, values can overlap the other calls; inactive means mostly above about 0.92.
# Test: chemical genetic growth profiling, strain panel (AID 1159580);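 further: tested at 20 µM; growth read once vehicle control cultures reached saturation at 30 °C; 1 = growth at the plate median or of vehicle wells; lower values mean less growth of the strain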
# Conditions: S. cerevisiae deletion strains, growth OD
# [1] = locus YAL021C, strain ccr4, hits give low values
# [2] = locus YAL026C, strain drs2, hits give low values
# [3] = locus YAL030W, strain snc1, hits give low values
# [4] = locus YBL061C, strain skt5, hits give low values
# [5] = locus YBR009C, strain hhf1, hits give low values
# [6] = locus YBR023C, strain chs3, hits give low values
# [7] = locus YBR171W, strain sec66, hits give low values
# [8] = locus YBR231C, strain swc5, hits give low values
# [9] = locus YBR279W, strain paf1, hits give low values
# [10] = locus YCL011C, strain gbp2, hits give low values
# [11] = locus YCL016C, strain dcc1, hits give low values
# [12] = locus YCL061C, strain MRC1, hits give low values
# [13] = locus YCL069W, strain vba3, hits give low values
# [14] = locus YCR088W, strain abp1, hits give low values
# [15] = locus YDL005C, strain med2, hits give low values
# [16] = locus YDL040C, strain nat1, hits give low values
# [17] = locus YDR001C, strain nth1, hits give low values
# [18] = locus YDR069C, strain doa4, hits give low values
# [19] = locus YDR137W, strain rgp1, hits give low values
# [20] = locus YDR159W, strain sac3, hits give low values
# [21] = locus YDR297W, strain sur2, hits give low values
# [22] = locus YDR334W, strain swr1, hits give low values
# [23] = locus YDR335W, strain msn5, hits give low values
# [24] = locus YDR392W, strain spt3, hits give low values
# [25] = locus YEL003W, strain gim4, hits give low values
# [26] = locus YEL037C, strain rad23, hits give low values
# [27] = locus YEL061C, strain CIN8 (second series), hits give low values
# [28] = locus YER015W, strain faa2, hits give low values
# [29] = locus YER016W, strain bim1, hits give low values
# [30] = locus YER111C, strain swi4, hits give low values
# [31] = locus YER155C, strain BEM2 (second series), hits give low values
# [32] = locus YFR010W, strain ubp6, hits give low values
# [33] = locus YGL167C, strain pmr1, hits give low values
# [34] = locus YGL173C, strain kem1, hits give low values
# [35] = locus YGL227W, strain vid30, hits give low values
# [36] = locus YGL240W, strain doc1, hits give low values
# [37] = locus YGL253W, strain hxk2, hits give low values
# [38] = locus YHR013C, strain ard1, hits give low values
# [39] = locus YHR027C, strain rpn1, hits give low values
# [40] = locus YHR142W, strain chs7, hits give low values
# [41] = locus YJL092W, strain hpr5, hits give low values
# [42] = locus YJL095W, strain BCK1 (second series), hits give low values
# [43] = locus YJL115W, strain asf1, hits give low values
# [44] = locus YJL129C, strain trk1, hits give low values
# [45] = locus YJL154C, strain vps35, hits give low values
# [46] = locus YJL164C, strain tpk1, hits give low values
# [47] = locus YJL166W, strain qcr8, hits give low values
# [48] = locus YJL187C, strain SWE1, hits give low values
# [49] = locus YKL160W, strain elf1, hits give low values
# [50] = locus YKR026C, strain gcn3, hits give low values
# [51] = locus YKR091W, strain srl3, hits give low values
# [52] = locus YLL001W, strain dnm1, hits give low values
# [53] = locus YLL026W, hits give low values
# [54] = locus YLL041C, strain sdh2, hits give low values
# [55] = locus YLR027C, strain aat2, hits give low values
# [56] = locus YLR221C, strain rsa3, hits give low values
# [57] = locus YLR258W, strain gsy2, hits give low values
# [58] = locus YLR262C, strain YPT6 (second series), hits give low values
# [59] = locus YLR320W, strain mms22, hits give low values
# [60] = locus YLR342W, strain FKS1, hits give low values
# [61] = locus YLR357W, strain rsc2, hits give low values
# [62] = locus YLR370C, strain arc18, hits give low values
# [63] = locus YLR384C, strain iki3, hits give low values
# [64] = locus YML120C, strain ndi1, hits give low values
# [65] = locus YMR125W, strain sto1, hits give low values
# [66] = locus YMR129W, hits give low values
# [67] = locus YMR205C, strain PFK2, hits give low values
# [68] = locus YMR231W, strain pep5, hits give low values
# [69] = locus YNL071W, strain lat1, hits give low values
# [70] = locus YNL209W, strain ssb2, hits give low values
# [71] = locus YNL248C, strain rpa49, hits give low values
# [72] = locus YNL322C, strain KRE1 (second series), hits give low values
# [73] = locus YNR049C, strain mso1, hits give low values
# [74] = locus YOR001W, strain rrp6, hits give low values
# [75] = locus YOR070C, strain gyp1, hits give low values
# [76] = locus YOR080W, strain dia2, hits give low values
# [77] = locus YOR083W, strain WHI5, hits give low values
# [78] = locus YOR106W, strain vam3, hits give low values
# [79] = locus YOR265W, strain rbl2, hits give low values
# [80] = locus YOR270C, strain vph1, hits give low values
# [81] = locus YOR290C, strain snf2, hits give low values
# [82] = locus YPL051W, strain arl3, hits give low values
# [83] = locus YPL078C, strain atp4, hits give low values
# [84] = locus YPL106C, strain sse1, hits give low values
# [85] = locus YPL240C, strain hsp82, hits give low values
smiles,measurement,setting,value
O=c1cc(-c2ccc(O)c(O)c2)oc2ccccc12,normalized growth,[1],0.999
same,normalized growth,[2],0.964
same,normalized growth,[3],0.986
same,normalized growth,[4],0.965
same,normalized growth,[5],0.933
same,normalized growth,[6],0.961
same,normalized growth,[7],0.97
same,normalized growth,[8],0.924
same,normalized growth,[9],0.977
same,normalized growth,[10],0.956
same,normalized growth,[11],0.969
same,normalized growth,[12],0.965
same,normalized growth,[13],0.996
same,normalized growth,[14],0.997
same,normalized growth,[15],0.998
same,normalized growth,[16],0.989
same,normalized growth,[17],0.994
same,normalized growth,[18],0.893 (active)
same,normalized growth,[19],0.985
same,normalized growth,[20],0.971
same,normalized growth,"locus YDR195W, strain ref2",1.02
same,normalized growth,[21],0.971
same,normalized growth,[22],0.976
same,normalized growth,[23],0.995
same,normalized growth,[24],0.954
same,normalized growth,[25],0.946
same,normalized growth,[26],0.984
same,normalized growth,[27],0.989
same,normalized growth,[28],0.955
same,normalized growth,[29],0.991
same,normalized growth,[30],0.962
same,normalized growth,[31],0.926
same,normalized growth,[32],0.947
same,normalized growth,[33],0.98
same,normalized growth,[34],0.936
same,normalized growth,[35],0.991
same,normalized growth,[36],1.01
same,normalized growth,[37],0.963
same,normalized growth,[38],0.983
same,normalized growth,[39],0.966
same,normalized growth,[40],0.962
same,normalized growth,[41],0.983
same,normalized growth,[42],0.976
same,normalized growth,[43],0.991
same,normalized growth,[44],0.978
same,normalized growth,[45],0.996
same,normalized growth,[46],0.942
same,normalized growth,[47],0.932
same,normalized growth,[48],0.982
same,normalized growth,[49],0.974
same,normalized growth,[50],0.972
same,normalized growth,[51],1
same,normalized growth,[52],0.965
same,normalized growth,[53],0.987
same,normalized growth,[54],0.99
same,normalized growth,[55],0.943
same,normalized growth,[56],0.927
same,normalized growth,[57],0.967
same,normalized growth,[58],0.934
same,normalized growth,[59],0.943
same,normalized growth,[60],0.961
same,normalized growth,[61],0.927
same,normalized growth,[62],0.993
same,normalized growth,[63],0.981
same,normalized growth,[64],0.978
same,normalized growth,[65],0.991
same,normalized growth,[66],0.99
same,normalized growth,[67],0.982
same,normalized growth,[68],0.961
same,normalized growth,[69],0.965
same,normalized growth,[70],0.932
same,normalized growth,[71],0.986
same,normalized growth,[72],0.989
same,normalized growth,[73],0.992
same,normalized growth,[74],0.928
same,normalized growth,[75],0.956
same,normalized growth,[76],0.986
same,normalized growth,[77],0.959
same,normalized growth,[78],0.867 (active)
same,normalized growth,[79],1.01
same,normalized growth,[80],0.83
same,normalized growth,[81],0.968
same,normalized growth,[82],0.926
same,normalized growth,[83],0.985
same,normalized growth,[84],0.938
same,normalized growth,[85],0.99
O=c1cc(-c2cccc(O)c2)oc2ccc(O)cc12,normalized growth,[1],0.959
same,normalized growth,[2],0.946
same,normalized growth,[3],0.957
same,normalized growth,[4],0.952
same,normalized growth,[5],0.934
same,normalized growth,[6],0.947
same,normalized growth,[7],0.956
same,normalized growth,[8],0.939
same,normalized growth,[9],0.962
same,normalized growth,[10],0.933
same,normalized growth,[11],0.952
same,normalized growth,[12],0.949
same,normalized growth,[13],0.969
same,normalized growth,[14],0.962
same,normalized growth,[15],0.951
same,normalized growth,[16],0.971
same,normalized growth,[17],0.943
same,normalized growth,[18],0.946
same,normalized growth,[19],0.778 (active)
same,normalized growth,[20],0.975
same,normalized growth,"locus YDR195W, strain ref2",1.06
same,normalized growth,[21],0.953
same,normalized growth,[22],0.924
same,normalized growth,[23],0.938
same,normalized growth,[24],0.873
same,normalized growth,[25],0.943
same,normalized growth,[26],0.964
same,normalized growth,[27],0.951
same,normalized growth,[28],0.936
same,normalized growth,[29],0.944
same,normalized growth,[30],0.956
same,normalized growth,[31],0.925
same,normalized growth,[32],0.962
same,normalized growth,[33],0.942
same,normalized growth,[34],0.941
same,normalized growth,[35],0.953
same,normalized growth,[36],0.91
same,normalized growth,[37],0.952
same,normalized growth,[38],0.953
same,normalized growth,[39],0.955
same,normalized growth,[40],0.885
same,normalized growth,[41],0.953
same,normalized growth,[42],0.942
same,normalized growth,[43],0.947
same,normalized growth,[44],0.903
same,normalized growth,[45],0.962
same,normalized growth,[46],0.947
same,normalized growth,[47],0.95
same,normalized growth,[48],0.936
same,normalized growth,[49],0.936
same,normalized growth,[50],0.948
same,normalized growth,[51],0.952
same,normalized growth,[52],0.945
same,normalized growth,[53],0.947
same,normalized growth,[54],0.951
same,normalized growth,[55],0.938
same,normalized growth,[56],0.894 (active)
same,normalized growth,[57],0.939
same,normalized growth,[58],0.804 (active)
same,normalized growth,[59],0.923
same,normalized growth,[60],0.983
same,normalized growth,[61],0.906
same,normalized growth,[62],0.933
same,normalized growth,[63],0.951
same,normalized growth,[64],0.952
same,normalized growth,"locus YMR058W, strain fet3, hits give low values",0.942
same,normalized growth,[65],0.959
same,normalized growth,[66],0.983
same,normalized growth,[67],0.944
same,normalized growth,[68],0.958
same,normalized growth,[69],0.958
same,normalized growth,[70],0.945
same,normalized growth,[71],0.931
same,normalized growth,[72],0.958
same,normalized growth,[73],0.942
same,normalized growth,[74],0.948
same,normalized growth,[75],0.964
same,normalized growth,[76],0.93
same,normalized growth,[77],0.928
same,normalized growth,[78],0.933
same,normalized growth,[79],0.958
same,normalized growth,[80],0.865
same,normalized growth,[81],0.893
same,normalized growth,[82],0.92
same,normalized growth,[83],0.956
same,normalized growth,[84],0.827 (active)
same,normalized growth,[85],0.952

# Source: PubChem BioAssay AID1159580 (chemical genetic matrix, 2015)
